# Legend:
# Assay in all cases: difference in mean normalized H2B-mRuby nuclear fluorescence intensity relative to DMSO control (normalized intensity difference (DMSO = 0)); higher = stronger increase in transgene reporter fluorescence
# Conditions in all cases: 24 h
# H1299 = system: H1299
# Procedure, shortened: (§1)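 Each value is the shift in mean per-nucleus normalized H2B-mRuby intensity relative to DMSO-treated cells. Cancer cell lines carrying stable, lentivirally transduced H2B-mRuby2 under hygromycin selection were exposed to drug for 24 h, with DMSO kept equal across wells. Unstained cells were imaged on a Leica DMI8 with bright-field autofocus, using 541–551 nm excitation and 565–605 nm emission. Data come from about 3 repeats of 4 fields each.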
# LN-18 = system: LN-18
# Procedure, shortened: as §1
# SK-OV-3 = system: SK-OV-3
# Procedure, shortened: as §1
smiles,measurement,setting,value
COc1cc2nccc(Oc3ccc(NC(=O)C4(C(=O)Nc5ccc(F)cc5)CC4)cc3)c2cc1OC (concentration unit: uM),difference,H1299; concentration: 0.5,0.0394
same,difference,H1299; concentration: 1,-0.122
same,difference,H1299; concentration: 2.5,-0.0701
same,difference,H1299; concentration: 5,0.0398
same,difference,H1299; concentration: 10,0.0491
Cc1[nH]c2ccccc2c1CCNCc1ccc(/C=C/C(=O)NO)cc1 (concentration unit: nM),difference,H1299; concentration: 10,0.43
same,difference,H1299; concentration: 25,0.738
same,difference,H1299; concentration: 50,0.733
same,difference,H1299; concentration: 100,0.864
same,difference,H1299; concentration: 250,0.886
same,difference,H1299; concentration: 500,0.923
same,difference,LN-18; concentration: 10,0.22
same,difference,LN-18; concentration: 50,0.459
same,difference,LN-18; concentration: 100,0.491
same,difference,LN-18; concentration: 250,0.528
same,difference,LN-18; concentration: 500,0.494
same,difference,SK-OV-3; concentration: 10,0.269
same,difference,SK-OV-3; concentration: 50,1.12
same,difference,SK-OV-3; concentration: 100,1.16
same,difference,SK-OV-3; concentration: 250,1.1
same,difference,SK-OV-3; concentration: 500,1.13
C=CCn1c(=O)c2cnc(Nc3ccc(N4CCN(C)CC4)cc3)nc2n1-c1cccc(C(C)(C)O)n1 (concentration unit: uM),difference,H1299; concentration: 0.1,0.0483
same,difference,H1299; concentration: 0.5,0.108
same,difference,H1299; concentration: 1,0.027
same,difference,H1299; concentration: 2.5,-0.00187
same,difference,H1299; concentration: 5,-0.0335
COc1cccc2c1C(=O)c1c(O)c3c(c(O)c1C2=O)C[C@@](O)(C(=O)CO)C[C@@H]3O[C@H]1C[C@H](N)[C@H](O)[C@H](C)O1 (concentration unit: nM),difference,LN-18; concentration: 25,-0.017
same,difference,LN-18; concentration: 100,-0.0175
same,difference,LN-18; concentration: 250,0.0434
same,difference,LN-18; concentration: 1000,0.361
same,difference,LN-18; concentration: 2500,0.899
same,difference,SK-OV-3; concentration: 25,-0.00185
same,difference,SK-OV-3; concentration: 100,0.13
same,difference,SK-OV-3; concentration: 250,0.133
same,difference,SK-OV-3; concentration: 1000,0.252
same,difference,SK-OV-3; concentration: 2500,0.93
Cc1nc(Nc2ncc(C(=O)Nc3c(C)cccc3Cl)s2)cc(N2CCN(CCO)CC2)n1 (concentration unit: nM),difference,LN-18; concentration: 25,0.0292
same,difference,LN-18; concentration: 100,0.0217
same,difference,LN-18; concentration: 250,0.0754
same,difference,LN-18; concentration: 1000,0.0482
same,difference,LN-18; concentration: 2500,-0.0509
same,difference,SK-OV-3; concentration: 25,0.111
same,difference,SK-OV-3; concentration: 100,0.606
same,difference,SK-OV-3; concentration: 250,0.528
same,difference,SK-OV-3; concentration: 1000,0.636
same,difference,SK-OV-3; concentration: 2500,0.551
C[C@@H](Oc1cc(-c2cnn(C3CCNCC3)c2)cnc1N)c1c(Cl)ccc(F)c1Cl (concentration unit: uM),difference,H1299; concentration: 0.25,0.0337
same,difference,H1299; concentration: 1,-0.111
same,difference,H1299; concentration: 2.5,-0.0387
same,difference,H1299; concentration: 5,0.194
same,difference,H1299; concentration: 10,0.228
O=C(/C=C/c1cccc(S(=O)(=O)Nc2ccccc2)c1)NO (concentration unit: uM),difference,H1299; concentration: 0.25,0.186
same,difference,H1299; concentration: 0.5,0.231
same,difference,H1299; concentration: 1,0.491
same,difference,H1299; concentration: 2.5,0.854
same,difference,H1299; concentration: 5,1.19
Cn1c(=O)n(-c2ccc(C(C)(C)C#N)cc2)c2c3cc(-c4cnc5ccccc5c4)ccc3ncc21 (concentration unit: nM),difference,H1299; concentration: 10,0.158
same,difference,H1299; concentration: 50,0.191
same,difference,H1299; concentration: 100,0.157
same,difference,H1299; concentration: 250,0.0684
same,difference,H1299; concentration: 500,0.0286
CNC(=O)c1cc(Oc2ccc(NC(=O)Nc3ccc(Cl)c(C(F)(F)F)c3)cc2)ccn1 (concentration unit: uM),difference,H1299; concentration: 1,0.0342
same,difference,H1299; concentration: 2.5,-0.0184
same,difference,H1299; concentration: 5,-0.0837
same,difference,H1299; concentration: 10,-0.0051
same,difference,H1299; concentration: 25,-0.155
N#CC[C@H](C1CCCC1)n1cc(-c2ncnc3[nH]ccc23)cn1 (concentration unit: uM),difference,H1299; concentration: 1,0.0876
same,difference,H1299; concentration: 2.5,-0.0462
same,difference,H1299; concentration: 5,-0.0185
same,difference,H1299; concentration: 10,-0.0963
same,difference,H1299; concentration: 25,0.115
CC(=O)O[C@H]1C(=O)[C@@]2(C)[C@H]([C@H](OC(=O)c3ccccc3)[C@]3(O)C[C@H](OC(=O)[C@H](O)[C@@H](NC(=O)c4ccccc4)c4ccccc4)C(C)=C1C3(C)C)[C@]1(OC(C)=O)CO[C@@H]1C[C@@H]2O (concentration unit: nM),difference,H1299; concentration: 10,-0.0339
same,difference,H1299; concentration: 25,-0.0112
same,difference,H1299; concentration: 50,0.134
same,difference,H1299; concentration: 100,0.374
same,difference,H1299; concentration: 1000,0.566
Nc1ncn([C@@H]2O[C@H](CO)[C@@H](O)[C@H]2O)c(=O)n1 (concentration unit: uM),difference,LN-18; concentration: 1,0.03
same,difference,LN-18; concentration: 2.5,0.0353
same,difference,LN-18; concentration: 5,0.0211
same,difference,LN-18; concentration: 10,0.0474
same,difference,LN-18; concentration: 20,0.00195
same,difference,SK-OV-3; concentration: 1,0.0139
same,difference,SK-OV-3; concentration: 2.5,-0.0364
same,difference,SK-OV-3; concentration: 5,0.0517
same,difference,SK-OV-3; concentration: 10,0.126
same,difference,SK-OV-3; concentration: 20,0.105
COc1cc2ncnc(Nc3ccc(F)c(Cl)c3)c2cc1OCCCN1CCOCC1 (concentration unit: uM),difference,LN-18; concentration: 1,0.099
same,difference,LN-18; concentration: 2.5,0.00859
same,difference,LN-18; concentration: 5,0.0147
same,difference,LN-18; concentration: 10,0.0212
same,difference,LN-18; concentration: 20,0.00315
same,difference,SK-OV-3; concentration: 1,0.00612
same,difference,SK-OV-3; concentration: 2.5,-0.00968
same,difference,SK-OV-3; concentration: 5,0.0329
same,difference,SK-OV-3; concentration: 10,0.0831
same,difference,SK-OV-3; concentration: 20,0.0836
O=C(c1cc(Cc2n[nH]c(=O)c3ccccc23)ccc1F)N1CCN(C(=O)C2CC2)CC1 (concentration unit: uM),difference,H1299; concentration: 1,-0.0151
same,difference,H1299; concentration: 2.5,-0.0147
same,difference,H1299; concentration: 5,0.0174
same,difference,H1299; concentration: 10,0.0357
same,difference,H1299; concentration: 25,0.0633
CO[C@H]1/C=C\C=C(/C)C(=O)NC2=CC(=O)C(NCCN(C)C)=C(C[C@@H](C)C[C@H](OC)[C@H](O)[C@@H](C)/C=C(\C)[C@@H]1OC(N)=O)C2=O (concentration unit: nM),difference,H1299; concentration: 5,0.0988
same,difference,H1299; concentration: 25,0.27
same,difference,H1299; concentration: 50,0.565
same,difference,H1299; concentration: 100,0.538
same,difference,H1299; concentration: 500,0.571
COc1cc([C@@H]2c3cc4c(cc3[C@@H](O[C@@H]3O[C@@H]5CO[C@@H](C)O[C@H]5[C@H](O)[C@H]3O)[C@H]3COC(=O)[C@H]23)OCO4)cc(OC)c1O (concentration unit: uM),difference,H1299; concentration: 0.5,0.147
same,difference,H1299; concentration: 1,0.0921
same,difference,H1299; concentration: 2.5,0.108
same,difference,H1299; concentration: 5,0.206
same,difference,H1299; concentration: 10,0.153
same,difference,H1299; concentration: 20,0.189
same,difference,LN-18; concentration: 1,0.0338
same,difference,LN-18; concentration: 2.5,0.04
same,difference,LN-18; concentration: 5,0.0489
same,difference,LN-18; concentration: 10,0.0688
same,difference,LN-18; concentration: 20,0.0487
same,difference,SK-OV-3; concentration: 1,0.0528
same,difference,SK-OV-3; concentration: 2.5,0.00327
same,difference,SK-OV-3; concentration: 5,0.00917
same,difference,SK-OV-3; concentration: 10,0.159
same,difference,SK-OV-3; concentration: 20,0.266
COC1=C2C[C@@H](C)C[C@H](OC)[C@H](O)[C@@H](C)/C=C(\C)[C@H](OC(N)=O)[C@@H](OC)/C=C\C=C(/C)C(=O)NC(=CC1=O)C2=O (concentration unit: nM),difference,H1299; concentration: 5,-0.0197
same,difference,H1299; concentration: 25,0.305
same,difference,H1299; concentration: 50,0.532
same,difference,H1299; concentration: 100,0.567
same,difference,H1299; concentration: 500,0.435

# Reference: the supplement of paper PMC11026393
